The values that follow come from PubChem BioAssay.

Records with an inconclusive call do not appear. Active and inactive are the calls of the source.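 Rule for the calls, unless noted: active = growth inhibition above 25% in both replicates, a cutoff set 3 SD above the mean; inconclusive = above 25% in only one replicate; inactive = the rest.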

The nature of experiment [1]: SK-BR-3 cell growth inhibitors, pilot screen, 24 h, human (AID 572;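 active = viability at or below 10% of carrier control in both of two separate runs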;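 note: compound exposure lasted between 18 and 24 h rather than exactly 24 h; 100% = carrier-treated control wells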). To be noted: SK-BR-3 viability, CellTiter-Glo luminescence, at 10 µM, stronger effect = lower value. (Cellular ATP, detected with luciferase, serves as a proxy for viable cell number.)
A short description of experiment [2]: growth inhibitors of H69AR lung tumor, primary screen, human, duplicate replicates (AID 580;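 active = viability at or under a set limit in both replicates, limit being median viability minus 3 SD, cut at about 48% in these data, passing the limit was not always enough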;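 note: 100% = mean luminescence of untreated wells and 0% = no signal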). The settings on record: H69AR lung tumor cells viability, ATP luminescence, 72 h; at 10 µM; stronger effect = lower value.
Experiment [3] is described as follows: reversal of MRP1-mediated doxorubicin resistance, pilot screen, H69AR cells, doxorubicin co-treatment (AID 601;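 active = viability loss from added drug above about 55%, and viability with drug at most 40%, in both replicates, limit read from the data, passing the limit was not always enough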). To be noted: CellTiter-Glo, 72 h, at 10 µM; for differential viability (reversal): stronger effect = higher value.
Experiment [4] in a line: 384-well plate pilot, post-Golgi transport modulator project, inhibition of yeast transport mutant growth (AID 636; in the data active = inhibition above about 31%). To be noted: absorbance 615 nm, about 18 h, stronger effect = higher value.
Experiment [5] can be described thus: growth suppression of yeast trafficking mutant, preliminary HTS, modulators of trafficking downstream of Golgi apparatus project, 1536-format plate, OD 615 nm (AID 637; in the data active = inhibition above about 30%). To be noted: yeast transport mutant growth, absorbance 615 nm, 18 h; stronger effect = higher value.
Experiment [6] can be described thus: OD615 S. cerevisiae growth inhibition, permissive medium, pilot counter-assay, permissive growth control for S. cerevisiae lifespan shortening project (AID 705). The settings on record: OD615, 24 h, at 10 µM, stronger effect = higher value.
The nature of experiment [7]: Restrictive medium S. cerevisiae growth inhibition, OD615, pilot screen of yeast lifespan reduction project, restrictive growth control (AID 706;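 active = growth inhibition above a set limit, 3 SD over mean compound inhibition, in both replicates, cut at about 43% in these data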;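 note: modified DeaD lifespan yeast strain shifted to restrictive glucose medium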). The settings on record: OD615, 48 h, at 10 µM, stronger effect = higher value.
A short description of experiment [8]: viability gain of MRP-1-high H69AR cells under doxorubicin, pilot screen, MRP-1 activator project, CellTiter-Glo, duplicate (AID 807;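 active = viability increase at or above a cutoff of the median across tested compounds plus 3 SD, cut at about 8.5% in these data, passing the limit was not always enough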;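 note: compound pretreatment 18-22 h then 72 h combined with doxorubicin; 0% = doxorubicin alone and 100% = vehicle without doxorubicin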). The settings on record: H69AR viability with doxorubicin, CellTiter-Glo luminescence; at 10 µM; stronger effect = higher value.
The nature of experiment [9]: growth suppression of beta-catenin knockout HCT116, pilot screen, human colon tumor cells (AID 823;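 active = cell viability at or below a set limit in both duplicate runs, the limit being the all-compound median minus 4 SD, cut at about 23% in these data, passing the limit was not always enough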;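 note: 0% = wells killed by 20 µM Hyamine and 100% = untreated DMSO cell wells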). To be noted: CellTiter-Glo, 60 h, at 10 µM, stronger effect = lower value.
A short description of experiment [10]: growth suppression of PTEN-deleted HCT116, pilot screen, cell-based, HCT116 clonal line, CellTiter-Glo (AID 824;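 active = viability at or below 27.92% in each of two runs, the all-compound median minus 4 SD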;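 note: 0% = 20 µM Hyamine control and 100% = vehicle cell control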). The settings on record: 60 h, at 10 µM, stronger effect = lower value.
The nature of experiment [11]: RAM signaling pathway blockade in yeast – S. cerevisiae, Pdr1DBD-CYC8 efflux-inhibited sensitized strain, primary screen (AID 1298;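 active = RAM network inhibition above 8.4% in each of two replicates, 3 SD over the compound average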;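 note: 0% = DMSO untreated cells without growth and 100% = 10 µM 1-NA-PP1 full growth; higher means more yeast growth rescued from 5-FOA killing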). The settings on record: S. cerevisiae cbk1-as DSE1-URA3 strain, 5-FOA growth OD615, 2 d; at 50 µM; stronger effect = higher value.
Experiment [12] in a line: HUVEC growth inhibition – cell-based, human, primary screen (AID 575;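 active = viability at or below 30% in both replicate assays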;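 note: 100% = median of untreated cell wells with 0.1% DMSO on each plate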). To be noted: HUVEC proliferation, CellTiter-Glo luminescence, 72 h; at 10 µM; stronger effect = lower value.
The nature of experiment [13]: inhibitors of the yeast RAM network, pilot screen, dse1pr::URA3 reporter, 5-FOA selection (AID 869;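 active = inhibition over a set limit, the all-compound mean plus 3 SD, in both replicate runs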;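 note: 0% = DMSO wells with no growth and 100% = 10 µM 1-NA-PP1 with full growth; RAM network block rescues cells from 5-FOA so hits raise OD615 growth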). To be noted: S. cerevisiae dse1pr::URA3 5-FOA growth, OD615, 2 d; at 10 µM; stronger effect = higher value; strain carries analog-sensitive mutant Cbk1 kinase.
Setting [14] is: H69AR cells + 2 uM doxorubicin, measured here: viability with 2 uM doxorubicin, stronger effect = lower value.
The mark [15] stands for this setting: H69AR cells, compound alone cytotoxicity.

`COC(=O)c1[nH]c2c(c1C)C(=O)CC(c1cc(OC)ccc1OC)C2` (configuration not stated): the viability in [1] is 98.5% (inactive); in [2] it was 14.9% (active); in experiment [3] (setting [14]) it was 51.9%; in experiment [3] (setting [15]), 14.9%; in experiment [9] it was 34.6% (inactive); in experiment [10], 29.4% (inactive). For the same compound, the differential viability (reversal) in [3] (H69AR cells + 2 uM doxorubicin) was -37% (inactive). The results for the inhibition in experiment [4] and in [5] were -6.8% (inactive) and -6.33% (inactive), respectively. The growth inhibition was -10.4% (inactive) in experiment [6] and -8.8% (inactive) in experiment [7]. For the same compound, the viability increase in [8] is -5.77% (inactive). Moreover, in experiment [11], the RAM network inhibition is 1.94% (inactive).
Regarding `CCN(CC)S(=O)(=O)c1ccc2c(c1)nc(SCn1nnc3ccccc3c1=O)n2CC`, the viability in experiment [1] is 74% (inactive); in experiment [12] it was 81.1% (inactive); in experiment [2], 83.2% (inactive); in experiment [3] (setting [14]) it was 74.6%; in experiment [3] (setting [15]), 83.2%; in experiment [9], 90.7% (inactive). Also, in experiment [10], the viability is 103% (inactive). Further, in [3] (H69AR cells + 2 uM doxorubicin), the differential viability (reversal) is 8.64% (inactive). Moreover, the inhibition is -4.93% (inactive) in experiment [4], -2.36% (inactive) in [5] and 2.54% (inactive) in [13]. Moreover, the growth inhibition was -1.67% (inactive) in experiment [6] and -5.42% (inactive) in [7]. The viability increase in [8] was 2.88% (inactive). Moreover, the RAM network inhibition in [11] is 7.57% (inactive).
With `COc1ccc(OCCCC(=O)Nc2nncs2)cc1`, the viability was 97% (inactive) in experiment [1]; 101% (inactive) in [12]; 89.6% (inactive) in experiment [2]; 83.1% in experiment [3] (setting [14]); 89.6% in [3] (setting [15]); 94.5% (inactive) in [9]. Further, the differential viability (reversal) in [3] (H69AR cells + 2 uM doxorubicin) was 6.49% (inactive). Further, the inhibition in [4] is -5.27% (inactive); in experiment [5], -2.73% (inactive); in experiment [13] it was 2.95% (inactive). Also, the growth inhibition in experiment [6] is -11.5% (inactive); in [7], -0.545% (inactive). Further, the viability increase in experiment [8] is -0.07% (inactive). The RAM network inhibition in experiment [11] is 4.52% (inactive).
On to `CCOC(=O)N1CCN(C(=O)CN(C2CCCCC2)S(=O)(=O)c2ccc(F)cc2)CC1`, for which the viability in experiment [1] was 113% (inactive); in experiment [12], 97.3% (inactive); in experiment [2] it was 97.7% (inactive); in experiment [3] (setting [14]) it was 91.7%; in [3] (setting [15]), 97.7%; in experiment [9], 99.8% (inactive). Besides, the viability in experiment [10] was 103% (inactive). Further, in experiment [3] (H69AR cells + 2 uM doxorubicin), the differential viability (reversal) was 5.98% (inactive). For the same compound, the inhibition in experiment [4] is -6% (inactive); in experiment [5], -4.36% (inactive); in experiment [13], -0.815% (inactive). In addition, the growth inhibition was -7.17% (inactive) in [6] and -5.59% (inactive) in experiment [7]. Further, in [8], the viability increase was 0.22% (inactive). Also, in experiment [11], the RAM network inhibition is 6.62% (inactive).
`CCOC(=O)Nc1c(O)ccc2oc(C)c(-c3ccccc3)c12`: the viability in [1] was 102% (inactive); in experiment [12], 68.7% (inactive); in experiment [2], 99.8% (inactive); in experiment [3] (setting [14]) it was 99.8%; in [3] (setting [15]), 99.8%; in experiment [9], 79.4% (inactive). The viability in experiment [10] was 80.9% (inactive). Further, in experiment [3] (H69AR cells + 2 uM doxorubicin), the differential viability (reversal) is 0.02% (inactive). In addition, the inhibition in experiment [4] was 0.26% (inactive); in experiment [5] it was 15.3% (inactive); in [13], 1.51% (inactive). The growth inhibition in experiment [6] is -15.4% (inactive); in [7], -6.34% (inactive). Moreover, the viability increase in experiment [8] was -2.89% (inactive). In [11], the RAM network inhibition is 3.9% (inactive).
For `Cc1ccc(-c2oc3ccccc3c(=O)c2O)cc1`, the viability is 78.5% (inactive) in experiment [1]; 67.8% (inactive) in experiment [2]; 74.5% in [3] (setting [14]); 67.8% in experiment [3] (setting [15]); 10.2% (active) in [9]; 11.8% (active) in [10]. Moreover, the differential viability (reversal) in experiment [3] (H69AR cells + 2 uM doxorubicin) is -6.71% (inactive). Moreover, the inhibition in experiment [4] was -3.87% (inactive); in experiment [5], -1.17% (inactive); in experiment [13], 2.66% (inactive). The growth inhibition in experiment [6] is -12.1% (inactive); in experiment [7], -12.3% (inactive). The viability increase in experiment [8] was -5.56% (inactive). For the same compound, the RAM network inhibition in experiment [11] is 0.63% (inactive).
Take `c1ccc(-c2nnc(SCc3nc4ccccc4[nH]3)o2)cc1`: the viability in experiment [1] was 94% (inactive); in experiment [12], 98.9% (inactive); in [2], 88.8% (inactive); in experiment [3] (setting [14]), 85.8%; in experiment [3] (setting [15]) it was 88.8%; in experiment [9] it was 93.5% (inactive). Moreover, the viability in [10] is 88.8% (inactive). Moreover, the differential viability (reversal) in experiment [3] (H69AR cells + 2 uM doxorubicin) was 2.98% (inactive). Besides, the figures for the inhibition in experiment [4], in [5] and in experiment [13] were -5.6% (inactive), 0.91% (inactive) and 1.33% (inactive), respectively. In [6], the growth inhibition is 7.59% (inactive). In addition, the viability increase in experiment [8] was -5.05% (inactive). In experiment [11], the RAM network inhibition was 1.69% (inactive).
`O=C(CCCn1c(=O)[nH]c2ccsc2c1=O)N1CCN(c2ccccn2)CC1`: the viability is 89% (inactive) in [1]; 99.5% (inactive) in [12]; 101% (inactive) in experiment [2]; 94.5% in [3] (setting [14]); 101% in [3] (setting [15]); 100% (inactive) in experiment [9]. For the same compound, the differential viability (reversal) in [3] (H69AR cells + 2 uM doxorubicin) is 6.23% (inactive). In addition, the inhibition in experiment [4] is -6.4% (inactive); in experiment [5], -0.18% (inactive); in experiment [13] it was 2.25% (inactive). For the same compound, the values for the growth inhibition in experiment [6] and in experiment [7] were -0.715% (inactive) and 2.48% (inactive), respectively. Further, the viability increase in experiment [8] is -4.76% (inactive). Moreover, the RAM network inhibition in [11] is 4.21% (inactive).
On to `CCc1ccc(C(=O)NC2CCCCC2)s1`, for which the viability in [1] was 68% (inactive); in experiment [12], 94.7% (inactive); in [2] it was 109% (inactive); in [3] (setting [14]), 90.7%; in experiment [3] (setting [15]), 109%; in [9] it was 91.8% (inactive). The differential viability (reversal) in [3] (H69AR cells + 2 uM doxorubicin) is 17.8% (inactive). In addition, the inhibition in [4] is -3.01% (inactive); in experiment [5], 0.81% (inactive); in experiment [13], -0.215% (inactive). The results for the growth inhibition in [6] and in [7] were -14.4% (inactive) and 3.24% (inactive), respectively. Also, the viability increase in experiment [8] is -0.13% (inactive). In addition, in [11], the RAM network inhibition was 4.77% (inactive).
Regarding `Cc1cc(NC(=O)CS(=O)(=O)c2cn(Cc3ccccc3Cl)c3ccccc23)no1`, the viability in [1] is 92% (inactive); in experiment [12], 79.2% (inactive); in experiment [2], 92.1% (inactive); in experiment [3] (setting [14]) it was 81%; in experiment [3] (setting [15]) it was 92.1%; in [10] it was 47.8% (inactive). Further, in experiment [3] (H69AR cells + 2 uM doxorubicin), the differential viability (reversal) is 11.1% (inactive). In addition, the inhibition in [4] is -5.2% (inactive); in experiment [5] it was 5.82% (inactive); in experiment [13], 2.17% (inactive). Also, the growth inhibition in [6] was -4.35% (inactive); in [7], -0.555% (inactive). The viability increase in experiment [8] is -2.24% (inactive). The RAM network inhibition in [11] was 3.11% (inactive).
Take `Cc1oc(-c2cccc(Cl)c2)nc1CN1CCC(C(=O)N2CCN(c3ccccc3F)CC2)CC1`: the viability in experiment [1] is 73% (inactive); in [12] it was 4.6% (active); in experiment [2] it was 32.3% (active); in [3] (setting [14]), 57%; in experiment [3] (setting [15]) it was 32.3%; in [9] it was 17.2% (active). Moreover, the viability in experiment [10] was 10.2% (active). Also, in experiment [3] (H69AR cells + 2 uM doxorubicin), the differential viability (reversal) was -24.7% (inactive). Further, the inhibition was -1.6% (inactive) in experiment [4], -3.28% (inactive) in experiment [5] and 1.05% (inactive) in experiment [13]. The results for the growth inhibition in experiment [6] and in experiment [7] were 0.125% (inactive) and 1.06% (inactive), respectively. For the same compound, in [8], the viability increase is -7.78% (inactive). Moreover, the RAM network inhibition in [11] was 6.04% (inactive).

The term viability denotes a read-out of living cells in per cent, often relative to untreated cells. The inhibition is the change of the read-out against control, counted positive when it falls.
